system: Vero E6 infected with SARS-CoV-2; assay: morphology score (similarity to uninfected cells); higher = more like uninfected cells; conditions: 24 h

| Structure (SMILES) | morphology score |
| --- | --- |
| CCN(CC)C(=O)[C@@]1(c2ccccc2)C[C@H]1CN [milnacipran] (10 µM) | 0.0186 |
| CC(O)CN1CCN(CC(=O)[O-])CCN(CC(=O)[O-])CCN(CC(=O)[O-])CC1.[Gd+3] (stereo not given) [gadoteridol] (10 µM) | -0.0781 |
| N#CSc1cc(SC#N)c(N)nc1N (0.833333 µM) | 0.125 |
| NCCCCCNCC12CC3CC(CC(C3)C1)C2 (10 µM) | 0.229 |
| Cc1cnc(-c2ccccc2C(C)C)nc1NCc1ccc(-n2ccnn2)cc1 (10 µM) | 0.0189 |
| O=C(O)c1cc(O)c2ccc(Cl)cc2n1 [7-chlorokynurenic-acid] (10 µM) | 0.0315 |
| Oc1ccc2c3c1O[C@H]1c4oc5ccccc5c4C[C@@]4(O)[C@@H](C2)N(CC2CC2)CC[C@]314 [naltriben] (10 µM) | -0.128 |
| Cc1cc(Nc2nc(N[C@@H](C)c3ccc(F)cc3)c(C#N)cc2F)n[nH]1 (10 µM) | -0.0459 |
| CN(C)CCCN1c2ccccc2Sc2ccc(C(F)(F)F)cc21 [triflupromazine] (10 µM) | 0.465 |
| CN(Cc1cnc2nc(N)nc(N)c2n1)c1ccc(C(=O)N[C@@H](CCC(=O)O)C(=O)O)cc1 [methotrexate] (10 µM) | -0.183 |
| NC(=O)CCCCC1CCSS1 (stereo not given) [lipoamide] (10 µM) | -0.0248 |
| C[C@@H](C(=O)O)c1ccc(-c2ccccc2)c(F)c1 (racemic) [flurbiprofen-(+/-)] (10 µM) | 0.232 |
| CN[C@@H](C)C(=O)N[C@H]1CCCC[C@H]2CC[C@@H](C(=O)N[C@@H](c3ccccc3)c3cn(CCCCc4ccc(CCCCn5cc([C@@H](NC(=O)[C@@H]6CC[C@@H]7CCCC[C@H](NC(=O)[C@H](C)NC)C(=O)N76)c6ccccc6)nn5)cc4)nn3)N2C1=O (10 µM) | 0.155 |
| O=NO [sodium-nitrite] (10 µM) | 0.176 |
| Nc1nnc(-c2cccc(Cl)c2Cl)c(N)n1 [lamotrigine] (10 µM) | 0.0194 |
| C[C@H]1O[C@@H](n2cc(F)c(=O)[nH]c2=O)[C@H](O)[C@@H]1O [doxifluridine] (10 µM) | 0.32 |
| COc1ccc(O)c(C(C)(C)C)c1.COc1ccc(O)cc1C(C)(C)C [butylated-hydroxyanisole] (10 µM) | -0.127 |
| COc1ccc2ccc(=O)oc2c1CC=C(C)C [osthol] (10 µM) | 0.243 |
| COc1ccc2c(Oc3ccc(NC(=O)c4c(C)n(CC(C)(C)O)n(-c5ccccc5)c4=O)nc3)ccnc2c1 (10 µM) | 0.316 |
| C[C@@H]1C/C=C/C=C/C=C/C=C/[C@H](O[C@@H]2O[C@H](C)[C@@H](O)[C@H](N)[C@@H]2O)C[C@@H]2O[C@](O)(C[C@@H](O)C[C@H]3O[C@@H]3/C=C/C(=O)O1)C[C@H](O)[C@H]2C(=O)O [natamycin] (10 µM) | 0.0781 |

| Structure (SMILES) | morphology score |
| --- | --- |
| C=C(C)[C@@H]1CC[C@]2(CO)CC[C@]3(C)[C@H](CC[C@@H]4[C@@]5(C)CC[C@H](O)C(C)(C)[C@@H]5CC[C@]43C)[C@@H]12 (10 µM) | 0.000891 |
| CC(C)(C)NCC(O)c1ccc(O)c(CO)c1 (stereo not given) [albuterol] (10 µM) | 0.108 |
| Cc1ccc(-n2nc(C(C)(C)C)cc2NC(=O)NCc2cc(F)ccc2Oc2ccc3c(cnn3CCO)c2)cc1 [pexmetinib] (0.833333 µM) | 0.226 |
| Cc1nc2cnc3ccc(C#Cc4cccnc4)cc3c2n1-c1ccc(C(C)(C)C#N)cc1 (10 µM) | 0.114 |
| CC[C@H]1[C@@H](O)[C@@H]2[C@H](CC[C@]3(C)[C@@H]([C@H](C)CCC(=O)O)CC[C@@H]23)[C@@]2(C)CC[C@@H](O)C[C@@H]12 [obeticholic-acid] (10 µM) | 0.174 |
| C[C@H](Cc1cc2c(c(C(N)=O)c1)N(CCCO)CC2)NCCOc1ccccc1OCC(F)(F)F [silodosin] (10 µM) | -0.144 |
| CCN(CC)Cc1cc(Nc2ccnc3cc(Cl)ccc23)ccc1O [amodiaquine] (10 µM) | 0.839 |
| C=C1CC[C@@H]2[C@](C)(CO)[C@H](O)CC[C@@]2(C)[C@@H]1C/C=C1/C(=O)OC[C@H]1O [andrographolide] (0.833333 µM) | 0.123 |
| CC(C)(C)Sc1c(CC(C)(C)C(=O)O)n(Cc2ccc(Cl)cc2)c2ccc(OCc3ccc4ccccc4n3)cc12 [quiflapon] (10 µM) | -0.04 |
| Cc1ccc2cc(-c3c(C)ccc(C(=O)c4c(-c5ccccc5)n(C)n(-c5ccccc5)c4=O)c3N)ccc2n1 (10 µM) | 0.0631 |
| C[C@H](Cc1ccc(OCC(=O)O)cc1)NC[C@H](O)c1cccc(Cl)c1 (10 µM) | -0.0663 |
| CCN(CC)CCNC(=O)COc1ccc(OC)cc1 [mefexamide] (10 µM) | 0.0556 |
| O=C(NCCN1CCC2(CC1)C(=O)NCN2c1cccc(F)c1)c1ccc(F)c(F)c1 (10 µM) | 0.259 |
| N=C(N)NCCCC[C@@H]1NC(=O)CCSSC[C@@H](C(N)=O)NC(=O)[C@@H]2CCCN2C(=O)[C@H](Cc2c[nH]c3ccccc23)NC(=O)[C@H](CC(=O)O)NC(=O)CNC1=O [eptifibatide] (10 µM) | -0.125 |
| COC(=O)C1=CCCN(C)C1 [arecoline] (10 µM) | 0.184 |
| Cc1cc(OI)c(C(C)C)cc1-c1cc(C(C)C)c(OI)cc1C [thymol-iodide] (10 µM) | -0.117 |
| O=C(O)c1cc(=O)c2ccccc2o1 [chromocarb] (10 µM) | -0.133 |
| Cc1nn(C)c2nc(NNC(=O)Nc3cc(Cl)nc(Cl)c3)cc(C(C)C)c12 (10 µM) | 0.0785 |
| CO[C@]12C[C@@H](COC(=O)c3cncc(Br)c3)CN(C)[C@@H]1Cc1cn(C)c3cccc2c13 [nicergoline] (10 µM) | 0.275 |
| Cc1c(C)c2c(c(C)c1O)CC[C@@](C)(CCC[C@H](C)CCC[C@H](C)CCCC(C)C)O2 [vitamin-E] (10 µM) | -0.299 |

From the supplement of paper PMC13380429
